HT1080 IDH1KD tx: qHTS for induction of synthetic lethality in tumor cells producing 2HG: qHTS for the HT-1080-IDH1KD cell line. HT-1080 IDH1 knockdown viability, ATP luminescence, 48 h. Potency, µM (series often up to 46.1 µM), inactives show at the top dose activity, negative = toxicity, most hits filed as cytotoxic. hit rate 2% among 360,000;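 also: potency is read from the fitted curve at half-maximal effect; 0% = DMSO wells and -100% = cell-free medium wells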
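Using the IDH1-knockdown HT-1080 line run in the same batch and compound series as the NT line, viability after 48 h at 37 °C was determined by CellTiter-Glo luminescence and expressed as % activity.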
Giardia kill: Small Molecules that selectively kill Giardia lamblia: qHTS | Giardia lamblia trophozoite viability | hit rate 0.15% among 340,000 | activity change, % at 7.66 µM, hits read low; in the data active = activity change below about -80%; inconclusive = between about -30% and that limit;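 also: parasites exposed to compound for two days anaerobically before the ATP read; % is scaled to controls: 0 for no effect and ±100 for the full control effect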
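Trophozoite viability was measured as ATP-dependent luminescence, read 15-30 min after reagent addition. Before that, parasites at 100 cells/well were exposed to compounds for 48 h, anaerobically, at 37 deg C.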
HT1080NT lethal: qHTS for induction of synthetic lethality in tumor cells producing 2HG: qHTS for the HT-1080-NT fibrosarcoma cell line; HT-1080-NT fibrosarcoma viability, CellTiter-Glo ATP luminescence, 48 h; Potency, µM (doses to about 46.1 µM), for the others: at the top dose activity, negative = less viability, actives largely listed as cytotoxic; hit rate 1.6% among 360,000;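 also: NT is the 2HG producing partner of a matched IDH1 knockdown line; potency is read from the fitted curve at half-maximal effect; 0% = DMSO-treated cells and -100% = media-only wells without cells; nearly all actives have a fitted effect of over 55% in size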
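750 cells/well, RPMI + 5% FBS; 2 h settle, compound pin-transfer, 48 h at 37 degrees C. CellTiter-Glo 10 min RT, luminescence. Normalized to DMSO and media-only wells.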
TGFb SMAD3 inh: qHTS for Inhibitors of TGF-b; HepG2 CAGA-GFP TGF-b/SMAD3 reporter, GFP fluorescence, 18 h; TGF-beta stimulated, 500 pg/mL final; Potency, µM (highest dose often 46.1 µM), without a hit: top-dose activity, negative = inhibition, hits mostly inhibitors; hit rate 1.2% among 410,000; also: potency is read from the fitted curve at half-maximal effect; % is scaled to controls: 0 for no effect and ±100 for the full control effect; nearly all actives have a fitted effect of over 65% in size
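Smad-responsive CAGA-GFP expression was quantified in HEPG2 cells exposed to compounds and 500 pg/mL final TGF-beta for 18 h at 37 degrees C; unstimulated wells defined full inhibition.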
IL1B secr inh: qHTS for Inhibitors of Inflammasome Signaling: IL-1-beta AlphaLISA Primary Screen; THP-1 LPS/ATP IL-1B secretion, AlphaLISA, 16 h; hits give low values; activity change, % at 57.5 µM; hit rate 4.7% among 360,000; in the data active = activity change below about -50%; inconclusive = mostly about -30% to -49%; also: % is scaled to controls: 0 for no effect and ±100 for the full control effect
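Secreted IL-1B measured by AlphaLISA bead assay after 16 h compound exposure of THP-1 cells; compounds (final up to 57.5 uM) added 1 h before LPS (250 ng/mL) and ATP (1.25 mM) stimulation; lower signal means less secretion.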
HepG2 tox: qHTS for Inhibitors of TGF-b: Cytotox Counterscreen. Potency, µM (titrated, usually from 46.1 µM), for the others: at the top dose activity change, negative = cytotoxicity, hits mostly cytotoxic. AID 588856, 2011. HepG2 CAGA-GFP viability, ATP luminescence, 18 h. hit rate 0.76% among 410,000; also: potency is read from the fitted curve at half-maximal effect
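CellTiter-Glo luminescence gave cytotoxicity after 18 hours at 37 degrees C. The cells were HepG2 CAGA-GFP in 1% FBS DMEM, stimulated with 500 pg/mL TGF-beta after compound addition. %Activity was normalised to no-cell wells (complete cell-killing) and DMSO (no toxicity), and curves were fitted and classified.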
* hit, by the source's call. Shown are actives, neighbours in structure and some others; about 6.5% of the full set was active somewhere. Unless noted, calls follow the shape of the dose curve; as a rule, active = well fitted curve in the direction sought with a large enough effect; inconclusive = small, poorly fitted or top-dose-only effect, or another doubt; inactive = no such curve, though single readings can be large; an effect the other way counts as inactive or inconclusive.

Screening COc1cccc(NC(=O)c2ccc3c(O)c(S(=O)(=O)c4ccccc4)c(=O)[nH]c3c2)c1 returned HT1080 IDH1KD tx 6%, Giardia kill -2, HT1080NT lethal 4%, TGFb SMAD3 inh 3%, IL1B secr inh 1 and HepG2 tox 4%.
Screening O=C(/C=C/c1cccnc1)c1ccc(O)cc1 returned HT1080 IDH1KD tx inconclusive, Giardia kill 1, HT1080NT lethal inconclusive, TGFb SMAD3 inh inconclusive, IL1B secr inh -98* and HepG2 tox -3%.
`O=[N+]([O-])c1ccc(Cl)cc1N/N=C/c1ccncc1` gave HT1080 IDH1KD tx 1%, Giardia kill 4, HT1080NT lethal 0%, TGFb SMAD3 inh -6%, IL1B secr inh -12 and HepG2 tox -27%.
CCN(CC)Cc1cc(Nc2c3ccccc3nc3c4ccccc4n(C)c23)cc(CN(CC)CC)c1O was read as HT1080 IDH1KD tx inconclusive, Giardia kill 1, HT1080NT lethal 18µM*, TGFb SMAD3 inh -30%, IL1B secr inh -113* and HepG2 tox -57%.
`CN(Cc1ccccc1)CC(O)COc1ccc(CNCCc2ccncc2)cc1` (stereo unspecified) gave HT1080 IDH1KD tx inconclusive, Giardia kill 1, HT1080NT lethal inconclusive, TGFb SMAD3 inh 2%, IL1B secr inh -59* and HepG2 tox -25%.
CC(C)(C)NC(=O)c1cccc(NC(=O)c2ccc(NC(=O)c3ccco3)cc2)c1 was read as Giardia kill 7, TGFb SMAD3 inh inconclusive, IL1B secr inh -70* and HepG2 tox -34%.
Nc1nc(N)c2cc(S(=O)(=O)c3ccc4ccccc4c3)ccc2n1 was read as HT1080 IDH1KD tx 3.3µM*, HT1080NT lethal 8.2µM*, TGFb SMAD3 inh inconclusive, IL1B secr inh 8 and HepG2 tox -75%.
C/C(=N\NC(=O)c1cccc(Br)c1)c1ccccn1 was read as HT1080 IDH1KD tx inconclusive, Giardia kill -6, HT1080NT lethal inconclusive, TGFb SMAD3 inh inconclusive, IL1B secr inh -15 and HepG2 tox -35%.
Screening Cc1cc(C(=O)OCCN2C(=O)c3ccccc3C2=O)c2ccccc2n1 returned HT1080 IDH1KD tx -23%, Giardia kill 5, HT1080NT lethal -25%, TGFb SMAD3 inh 4%, IL1B secr inh 31 and HepG2 tox -5%.
Cn1c2ccccc2c2cc(/C=N/NC(=O)c3cc(O)ccc3O)ccc21 was read as HT1080 IDH1KD tx inconclusive, Giardia kill -7, HT1080NT lethal -25%, TGFb SMAD3 inh 2%, IL1B secr inh -73* and HepG2 tox -9%.
Cc1c(C)n(CCCN(C)C)c2ncnc(NC3CCCCC3)c12 was read as HT1080 IDH1KD tx inconclusive, Giardia kill -12, HT1080NT lethal -21%, TGFb SMAD3 inh 15%, IL1B secr inh -53* and HepG2 tox -33%.
`CCN1C(C(=O)c2ccccc2)=C(OC(=O)c2ccc(Cl)cc2)c2ccccc2S1(=O)=O` gave TGFb SMAD3 inh 11µM* and HepG2 tox -57%.
`Cn1cnc([N+](=O)[O-])c1S(=O)(=O)Oc1ccccc1` gave HT1080 IDH1KD tx 23µM*, Giardia kill -9, HT1080NT lethal inconclusive, TGFb SMAD3 inh inconclusive, IL1B secr inh -94* and HepG2 tox -189%.
Screening COC(=O)c1cc2ccsc2n1CC(=O)Nc1ccc(N(C)C)cc1 returned HT1080 IDH1KD tx 1%, Giardia kill -7, HT1080NT lethal 2%, TGFb SMAD3 inh -22%, IL1B secr inh 13 and HepG2 tox -4%.
`CC(C)(C)c1cc[n+](C2=C([O-])c3ccccc3C(=O)/C2=N\S(=O)(=O)c2ccccc2)cc1` gave HT1080 IDH1KD tx 21µM*, Giardia kill inconclusive, HT1080NT lethal inconclusive, TGFb SMAD3 inh 14µM* and HepG2 tox inactive.
Screening Cc1nn2c(NCc3ccccn3)cc(C(C)(C)C)nc2c1-c1ccccc1 returned HT1080 IDH1KD tx -1%, Giardia kill 33, HT1080NT lethal 2%, TGFb SMAD3 inh inconclusive, IL1B secr inh 5 and HepG2 tox -57%.
For C#CCOCCOCCOCCNc1nc(N2CCN(C(=O)CCCCCCCCCCNC(=O)[C@H]([C@@H](C)CC)n3cc(CCCCCN)nn3)CC2)nc(N2CCN(C(=O)CCCCCCCCCCNC(=O)[C@@H]([C@H](C)O)n3cc(C)nn3)CC2)n1 the results were HT1080 IDH1KD tx inconclusive, Giardia kill 11, HT1080NT lethal inconclusive, TGFb SMAD3 inh inconclusive, IL1B secr inh -68* and HepG2 tox -102%.
Screening COc1ccc(-c2[nH]c(-c3ccc4c(c3)OCO4)nc2-c2ccccc2)cc1 returned HT1080 IDH1KD tx inconclusive, Giardia kill 7, HT1080NT lethal inconclusive, TGFb SMAD3 inh inconclusive, IL1B secr inh -64* and HepG2 tox -26%.
`CN(c1ccccc1)S(=O)(=O)c1ccc2c(c1)OCCO2` gave HT1080 IDH1KD tx -6%, Giardia kill -4, HT1080NT lethal -3%, TGFb SMAD3 inh -15%, IL1B secr inh 10 and HepG2 tox -4%.
`Cc1ccc(S(=O)(=O)c2nc(-c3cccs3)oc2SC(C)C)cc1` gave TGFb SMAD3 inh inconclusive and HepG2 tox -17%.
`O=C(Nc1ccc(Cl)cn1)c1ccccc1[N+](=O)[O-]` gave HT1080 IDH1KD tx 18µM*, Giardia kill inconclusive, HT1080NT lethal inconclusive, TGFb SMAD3 inh 4%, IL1B secr inh 17 and HepG2 tox 7%.
For Cc1cccc(C)c1N/C=C/c1onc(C)c1[N+](=O)[O-] the results were HT1080 IDH1KD tx 2%, Giardia kill 0, HT1080NT lethal -5%, TGFb SMAD3 inh 18%, IL1B secr inh 29 and HepG2 tox 2%.
Screening CCOC(=O)CSc1nc2c(c(=O)n1-c1ccc(OCC)cc1)SCC2 returned HT1080 IDH1KD tx -3%, Giardia kill 21, HT1080NT lethal 6%, TGFb SMAD3 inh -4%, IL1B secr inh 15 and HepG2 tox 3%.
O=C(CCCn1c(=O)c2ccccc2n(Cc2ccccc2)c1=O)NCc1ccco1 was read as HT1080 IDH1KD tx inconclusive, Giardia kill -24, HT1080NT lethal inconclusive, TGFb SMAD3 inh 8%, IL1B secr inh -8 and HepG2 tox 0%.
